According to PubChem BioAssay (NCATS):
Inconclusive results are not listed. Calls of active or inactive are those of the source. Calls follow the shape of the dose curve; as a rule, active = well fitted cell-killing curve with a large enough effect; inconclusive = small, poorly fitted or top-dose-only effect, or effect the other way; inactive = no such curve, though single readings can be large or run the other way.

Experiment: Quantitative High-Throughput drug screen in 47 multiple myeloma cell lines against the NCATS MIPE library collection: MMM1_PLB cell viability assay (AID 1918976); also: nearly all actives have a fitted effect of over 35% in size
Conditions: MMM1 myeloma cells viability, CellTiter-Glo, 48 h; series mostly up to 45.8 µM
Method in brief: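 Myeloma cells (500/well) treated with MIPE 4.0 compounds for 48 h at 37 °C, 5% CO2. Viability read as ATP via CellTiter-Glo luminescence after 5 min at RT; DMSO-only wells = 100%, media-only = 0% viability.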
Potency is read from the fitted curve at half-maximal effect.

SMILES	Potency
CC(=O)Nc1ccc([C@H](C)C(=O)Nc2ncc(C(C)C)s2)cc1	6.62 µM (active)
Cc1[nH]c(C=C2C(=O)Nc3ccc(S(=O)(=O)Cc4c(Cl)cccc4Cl)cc32)c(C)c1C(=O)N1CCC[C@H]1CN1CCCC1	23.5 µM (active)
Oc1ccc(C2=Cc3ccc(O)cc3OC2)cc1	5.26 µM (active)
Cc1nc(N)sc1-c1ccnc(Nc2ccc(N3CCOCC3)cc2)n1	20.9 µM (active)
Cc1ccc(C(=O)Nc2cccc(C(F)(F)F)c2)cc1Nc1nc(-c2cccnc2)nc2c1cnn2C	16.6 µM (active)
COCCOc1nc(-c2ccc(Cl)c(Cl)c2)n(-c2ccc(NC(=O)CCl)cc2)n1	16.6 µM (active)
CC(C)n1cnc2c(NCCCCCCNC(=O)OC(C)(C)C)nc(NCCO)nc21	18.7 µM (active)
CC(C)n1nc(-c2ccc3oc(N)nc3c2)c2c(N)ncnc21	0.0026 µM (active)
CC(=O)N(C)C1(c2ccccc2)CCN(CCC[C@]2(c3ccc(Cl)c(Cl)c3)CCCN(C(=O)c3ccccc3)C2)CC1	20.9 µM (active)
O=C(O)C=Cc1ccc(O)c(O)c1	7.43 µM (active)
O=C1NC(=O)C(=Cc2cccc(C(F)(F)F)c2)S1	23.5 µM (active)
CC[C@@]1(O)C[C@H](O[C@H]2C[C@H](N(C)C)[C@H](O[C@H]3C[C@H](O)[C@H](O[C@H]4CCC(=O)[C@H](C)O4)[C@H](C)O3)[C@H](C)O2)c2c(cc3c(c2O)C(=O)c2c(O)cccc2C3=O)[C@@H]1C(=O)OC	0.296 µM (active)
CCC(=O)NC[C@H](Cc1ccc(OCCc2nc(-c3ccccc3)oc2C)cc1)NC(C)=CC(=O)c1ccc(C(F)(F)F)cc1	20.9 µM (active)
